# Source: PubChem
# The list is not random: actives were taken first. Their share in the collection is about 19%.
# HT1080 IDH1KD tx: kills HT-1080 cells with IDH1 knockdown | Potency, µM (top dose mostly 46.1 µM), inactives show at the top dose activity, negative = toxicity, actives largely listed as cytotoxic | HT-1080 IDH1 knockdown viability, ATP luminescence, 48 h | hit rate 2% among 360,000;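 further: potency means the concentration at half of the fitted maximal effect; 0% = DMSO wells and -100% = cell-free medium wells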
#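 % activity derives from luminescence (CellTiter-Glo), normalised to DMSO and no-cell wells. HT-1080-IDH1KD cells, 750/well, had 48 h compound exposure at 37 °C.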
# HT1080-NT tox: kills 2HG-producing HT-1080-NT fibrosarcoma cells; hit rate 1.6% among 360,000; Potency, µM (doses to about 46.1 µM), for inactives: top-dose activity, negative = less viability, hits mostly cytotoxic; HT-1080-NT fibrosarcoma viability, CellTiter-Glo ATP luminescence, 48 h;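 further: NT is the 2HG producing partner of a matched IDH1 knockdown line; potency means the concentration at half of the fitted maximal effect; 0% = DMSO-treated cells and -100% = media-only wells without cells; nearly all actives have a fitted effect of over 55% in size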
#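 A 48-hour cytotoxicity screen used HT-1080-NT cells plated 2 hours before compound delivery. ATP-based CellTiter-Glo luminescence measured viability, normalized to DMSO and no-cell controls.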
# IL1B secr inh: inhibitors of inflammasome signaling (IL-1 beta secretion); THP-1 LPS/ATP IL-1B secretion, AlphaLISA, 16 h; hits give low values; activity change, % at 57.5 µM; hit rate 4.7% among 360,000; AID 743279; in the data active means activity change below about -50%; inconclusive means mostly about -30% to -49%
#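 THP-1 cells pretreated 1 hr with compounds (up to 57.5 uM final), then stimulated with LPS (250 ng/mL final) plus ATP (1.25 mM final); secreted IL-1B measured by AlphaLISA after 16 hr, decreased signal indicating inhibition.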
# TDP1 cell noCPT: qHTS for Inhibitors of human tyrosyl-DNA phosphodiesterase 1 (TDP1): qHTS in cells in absence of CPT | DT40 Tdp1-/- hTDP1 cells, no CPT, ATP luminescence, 48 h | Potency, µM (top dose mostly 46.2 µM), for the others: at the top dose activity change, negative = growth inhibition, most hits filed as inhibitors | hit rate 15% among 420,000 | AID 686978, 2013; further: potency means the concentration at half of the fitted maximal effect; nearly all actives have a fitted effect of over 55% in size
#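 Growth kinetics read by CellTiter-Glo luminescence after ≥48 hr at 37 °C. Cells: DT40 Tdp1-/- stably carrying human TDP1, 400 per well, compound exposure in the absence of CPT (DMSO vehicle).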
# DT40 TDP1 CPT: growth inhibition of DT40 Tdp1-/-;hTDP1 cells with camptothecin (screen for TDP1 inhibitors); AID 686979; chicken DT40 Tdp1-/-;hTDP1 cells + 20 nM CPT, ATP luminescence, 48 h; Potency, µM (doses to about 46.2 µM), for the others: at the highest dose activity change, negative = growth inhibition, hits mostly inhibitors; hit rate 12% among 420,000; further: potency means the concentration at half of the fitted maximal effect; nearly all actives have a fitted effect of over 55% in size
#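 Chicken DT40 Tdp1-/- cells stably complemented with human TDP1 were seeded at 400 cells/well in medium containing 20 nM camptothecin, exposed to pin-transferred compounds, and grown at 37 °C for at least 48 hr. Viability was read as ATP luminescence.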
# Starred values were filed as active, the others as inactive; ? = inconclusive; · = no result given; [ ] = remark or other dose. Unless noted, the call rests on the fitted dose curve; in most records, active means well fitted curve in the direction sought with a large enough effect; inconclusive means small, poorly fitted or top-dose-only effect, or another doubt; inactive means no such curve, though single readings can be large; an effect the other way counts as inactive or inconclusive. Unless noted, on the % scale 0 is the no-effect control and ±100 the full control effect.
SMILES,HT1080 IDH1KD tx,HT1080-NT tox,IL1B secr inh,TDP1 cell noCPT,DT40 TDP1 CPT
COc1ccc(-c2oc3ccc(-c4cc(OC)c(OC)c(OC)c4)cc3c2C#Cc2ccsc2)cc1,-1%,1%,-5,?,?
CC1(c2nc3ccccc3[nH]2)CCC(=O)N1Cc1ccc(F)cc1 (centres undefined),17%,13%,17,18%,-1%
CCC(C)Nc1c2c(nc3c(-c4ccccc4)c(C)nn13)CCC2 (centres undefined),?,-19%,?,?,?
CCN(CC(=O)Nc1c(F)cccc1F)C(=O)c1cccc(S(=O)(=O)N2CCCc3ccccc32)c1,-12%,-5%,22,16µM*,?
CC1CC(C)CN(C(=O)c2cc3c(s2)CCC3)C1 (centres undefined),-1%,6%,-13,?,?
O=C(CCNC(=O)c1ccc(Br)cc1)Nc1cccc(S(=O)(=O)N2CCCCCC2)c1,-7%,1%,-18,?,13µM*
Cc1ccc(N=Nc2cc(C)ccc2O)c(C)c1,11%,8%,15,20%,0%
CC(C)n1c(/C=C/c2ccccc2)nc2ccccc21,2%,26%,-78*,?,-6%
CCOC(=O)C1CCCN(C(=O)c2cc(-c3ccncc3)nc3ccccc23)C1 (centres undefined),8%,3%,12,-19%,?
COC(=O)\C(C(C)=O)=C(/C=C/C=C/C=C/N(C)C)N(C)C,6%[9.24 µM],11%,10,21µM*,?
O=C(Nc1ccc(-c2csc(Nc3ccc(Cl)cc3)n2)cc1)c1ccccc1,-2%,-4%,12,?,?
CC(C)Oc1ccc(S(=O)(=O)N2CCOCC2)cc1NC(=O)Cc1ccsc1,-1%,-3%,-7,?,21µM*
Cc1ccc(NC(=O)c2sc3nc(-c4cccs4)ccc3c2N)cc1F,·,·,·,?,-26%
COc1cccc(NC(=O)CCC2CCN(C(=O)Cc3cccc(F)c3)CC2)c1,-19%,-11%,2,15µM*,?
Cc1ccc(N2C(=O)C3CCCN3C2=S)cc1C (centres undefined),5%,2%,-18,-13%,?
CCOC(=O)c1c(CN2CCOCC2)n(C)c2cc(Br)c(O)c(CN(C)C)c12,0%,9%,?,?,?
COc1cccc(Nc2ncc3nc(CCc4ccccc4)c(=O)n(Cc4cccs4)c3n2)c1,·,·,·,-5%,-5%
Cc1ccc(C(=O)N(Cc2nc3ccccc3c(=O)[nH]2)C2CCCC2)cc1,?,-9%,-22,?,13µM*
COc1ccc(N2C(=O)[C@@H]3C[C@H]2CN3Cc2cccn2-c2ccccn2)cc1Cl,·,·,·,-27%,1%[9.04 µM]
COc1ccc(NS(=O)(=O)c2ccc3c(c2)CC(C)N3C(=O)C2CCC2)cc1OC (centres undefined),·,·,·,0.65µM*,1µM*
C/C(=N\NC(=O)c1ccc(NS(=O)(=O)c2cccs2)cc1)c1ccc(Cl)cc1,0%,0%,-5,23µM*,?
COc1ccccc1OC(C)C(=O)Nc1ccccc1C(=O)NCC1CCCO1 (centres undefined),18%,13%,-13,-22%,-1%
c1ccc(OCCCCn2cnc3ccccc32)cc1,?,-5%,-20,18µM*,?
CC1CCN(C(=O)Cn2c(=O)n(CCc3ccccc3)c(=O)c3ccccc32)CC1,-11%,-10%,5,16µM*,15µM*
COc1ccc(/C=N/NC(=O)c2ccc(COc3cccc4cccnc34)cc2)cc1O,-9%,-9%,-1,13µM*,?
